Compound activity from PubChem.
KB-V1 MDR tox – KB-V1 MDR subline cytotoxicity | KB-V1 MDR cells viability, CellTiter-Glo, 72 h | Potency, µM (top dose mostly 46.1 µM), most hits filed as cytotoxic | hit rate 3.4% among 400,000 | AID 1347076; note: nearly all actives have a fitted effect of over 60% in size
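Potencies derive from concentration-effect curves fitted to normalized luminescence (CellTiter-Glo) of KB-V1 cells treated for 72 h at 37 degrees C in phenol-red-free DMEM containing 10% FBS.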
HT1080 IDH1KD tx – kills HT-1080 cells with IDH1 knockdown | HT-1080 IDH1 knockdown viability, ATP luminescence, 48 h | Potency, µM (doses to about 46.1 µM), inactives show at the highest dose activity, negative = toxicity, actives largely listed as cytotoxic | hit rate 2% among 360,000 | AID 686971;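 note: 0% = DMSO wells and -100% = cell-free medium wells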
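Knockdown cells (IDH1KD HT-1080) received compounds 2 h after plating at 750 cells/well and were kept 48 h at 37 °C in 5% FBS RPMI. A CellTiter-Glo luminescence read gave % activity for curve fitting.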
HT1080NT lethal – kills 2HG-producing HT-1080-NT fibrosarcoma cells; HT-1080-NT fibrosarcoma viability, CellTiter-Glo ATP luminescence, 48 h; hit rate 1.6% among 360,000; Potency, µM (doses to about 46.1 µM), inactives show top-dose activity, negative = less viability, actives largely listed as cytotoxic;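 note: NT is the 2HG producing partner of a matched IDH1 knockdown line; 0% = DMSO-treated cells and -100% = media-only wells without cells; nearly all actives have a fitted effect of over 55% in size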
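750 cells/well, RPMI + 5% FBS; 2 h settle, compound pin-transfer, 48 h at 37 degrees C. CellTiter-Glo 10 min RT, luminescence. Normalized to DMSO and media-only wells.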
TDP1 cell CPT – growth inhibition of DT40 Tdp1-/-;hTDP1 cells with camptothecin (screen for TDP1 inhibitors) | chicken DT40 Tdp1-/-;hTDP1 cells + 20 nM CPT, ATP luminescence, 48 h | hit rate 12% among 420,000 | AID 686979 | Potency, µM (top dose mostly 46.2 µM), inactives show at the top dose activity change, negative = growth inhibition, hits mostly inhibitors; note: nearly all actives have a fitted effect of over 55% in size
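Chicken DT40 Tdp1-/- cells complemented with human TDP1, 400 cells/well, exposed to compounds plus 20 nM camptothecin for at least 48 h at 37 C; viability read as ATP content by CellTiter-Glo luminescence.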
KB-3-1 cytotox – KB-3-1 parental cell cytotoxicity | KB-3-1 viability, CellTiter-Glo ATP luminescence, 72 h | Potency, µM (highest dose often 46.1 µM), actives largely listed as cytotoxic | hit rate 1.4% among 400,000; note: nearly all actives have a fitted effect of over 60% in size
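Screening of KB-3-1 cells (DMEM, 10% FBS, phenol-red free) ran from lowest to highest compound concentration; after 72 h at 37 °C viability was read luminescently and curves fitted.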
DT40 TDP1 no CPT – qHTS for Inhibitors of human tyrosyl-DNA phosphodiesterase 1 (TDP1): qHTS in cells in absence of CPT | AID 686978, 2013 | DT40 Tdp1-/- hTDP1 cells, no CPT, ATP luminescence, 48 h | hit rate 15% among 420,000 | Potency, µM (series often up to 46.2 µM), for the others: at the top dose activity change, negative = growth inhibition, usual class: inhibitors; note: nearly all actives have a fitted effect of over 55% in size
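Compound effects on proliferation are scored in DT40 Tdp1-/-;hTDP1 cells in the absence of CPT. ATP levels (CellTiter-Glo luminescence) are recorded after a ≥48 hr, 37 °C incubation.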
The depositor's hits bear a star; i = inactive; ? = inconclusive; · = not tested or not shown; [ ] = dose if it differs, or a comment. Hits are enriched below; roughly 19% of the tested compounds scored in any of these assays. Calls come from the whole dose curve; as a rule, active = well fitted curve in the direction sought with a large enough effect; inconclusive = small, poorly fitted or top-dose-only effect, or another doubt; inactive = no such curve, though single readings can be large; an effect the other way counts as inactive or inconclusive. Unless noted, % is set by controls: 0 for no effect and ±100 for the full control effect; potency is the fitted concentration of half-maximal effect.

SMILES	KB-V1 MDR tox	HT1080 IDH1KD tx	HT1080NT lethal	TDP1 cell CPT	KB-3-1 cytotox	DT40 TDP1 no CPT
COc1ccc(C(CCNCc2ccc(N(C)C)cc2)c2ccccc2OC)cc1 (configuration not stated)	?	29µM*	?	18µM*	i	15µM*
Cc1cc(C(C)(C)CC(C)(C)C)ccc1OCCOCC[N+](C)(C)Cc1ccccc1	i	?	?	3.7µM*	?	4.1µM*
CC(C)(C)C(=O)/C=C(N)/C=C/c1ccccc1	?	-22%	-18%	-6%	i	-26%
COc1ccc(-c2noc(CCC(=O)N3CCN(c4cccc(OC)c4)CC3)n2)cc1	i	-5%	-7%	?	i	16µM*
CCOC(=O)CSc1ncc(OC)c(Sc2ccc(OC)cc2)n1	i	0%	-5%	-13%	i	-15%
Cc1ccc(C(=O)NC2CCc3ccccc3C2=O)cc1 (configuration not stated)	i	1%	21%	?	i	-25%
O=c1c2c([nH]c3ccccc13)CCCCCC2	?	-12%	2%	23µM*	i	16µM*
COc1ccc(NS(=O)(=O)c2ccc(OC)c(NC(=O)CCC3CCCCC3)c2)cc1	12µM*	10%	-1%	-25%	i	?
CCCOc1cccc(C(=O)Nc2cccc3cccnc23)c1	i	·	·	23µM*	i	?
CCOC(=O)C1CCCN(C(=O)C2CCCN(S(=O)(=O)c3ccc4c(c3)oc(=O)n4C)C2)C1 (configuration not stated)	i	5%	3%	-20%	i	?
COc1ccc(-c2nn(-c3ccccc3)cc2C(=O)NCC(c2cccs2)N2CCOCC2)cc1 (configuration not stated)	?	-24%	-18%	?	i	?
CC(C)(C)OC(=O)NCCCC[C@H](NC(=O)c1nc[nH]c1C(=O)N1CCc2ccccc2C1)C(=O)OC(C)(C)C	i	-15%	-7%	26µM*	i	21µM*
O=[N+]([O-])c1ccc(/C=C/c2ccc3ccccc3n2)cc1	i	4%	2%	?	i	?
COC(=O)c1cc(CNC(=O)c2ccccc2)cc(NC(=O)c2ccccc2OC)c1	·	·	·	1%[9.04 µM]	·	?
O=C(Nc1cccc(C(F)(F)F)c1)c1cccnc1NCCc1ccccc1	?	?	?	?	?	16µM*
CN1CCN(c2ncnc3ccc(-c4ccc(C(=O)N(C)C)cc4)cc23)CC1	·	·	·	6%	·	3%
CCN(CC)CCCC(C)Nc1nccc2c(Cl)cccc12 (configuration not stated)	?	?	?	21µM*	i	?
CN(C(=O)COC(=O)C1CCN(S(=O)(=O)c2ccc3c(c2)OCCO3)CC1)C1CCCCC1	i	12%	1%	-3%	i	-19%
O=C(C1CCCN(S(=O)(=O)c2cccc3cccnc23)C1)N1CCN(c2ccccc2F)CC1 (configuration not stated)	i	2%	2%	23µM*	i	15µM*
Cc1cc(NC(=O)C(=O)NCCN2CCN(C(=O)c3cccs3)CC2)ccc1Br	i	0%	0%	?	i	?
COc1cc(CN(C(=O)c2ccccc2)c2ccccn2)cc(OC)c1OC	i	·	·	?	i	?
CCOC(=O)c1sc(NC(=O)Cc2ccccc2OC)nc1C	i	0%	0%	-7%	i	-25%
CCc1cccc(NC(=O)c2ccc3c(c2)c(C)c(C)n3Cc2ccc(F)cc2)c1	i	·	·	15µM*	i	?
COc1ccc(CC(=O)NCC(C)(C)N2CCOCC2)cc1	i	2%	-4%	11%	i	17%
CCOc1cc(/C=C2/SC(=O)N(CC(=O)N3CCc4ccccc4C3)C2=O)ccc1OCC(=O)O	i	-4%[9.24 µM]	14%	10%	i	-2%
SMILES	KB-V1 MDR tox	HT1080 IDH1KD tx	HT1080NT lethal	TDP1 cell CPT	KB-3-1 cytotox	DT40 TDP1 no CPT
CCCN(C(=O)c1cc2c(=O)n(CC)c3ccccc3c2s1)c1ccccc1F	i	·	·	8.2µM*	i	6.5µM*
COc1ccc(Cl)cc1NC(=O)Cn1c(=O)n(Cc2ccco2)c(=O)c2cccnc21	i	·	·	?	i	16µM*
CCOc1ccccc1NC(=O)Cn1cc(C(=O)c2cccc(OC)c2)c(=O)c2ccc(C)nc21	i	·	·	?	i	?
CC(C)(CO)NC(=O)c1cnn(-c2ncc3c(n2)-c2ccccc2CC3)c1C1CC1	·	·	·	6%[9.04 µM]	·	-25%
CCN(CC)c1ccc(CN(C(=O)Cc2coc3ccc(C)cc23)C2CCS(=O)(=O)C2)cc1 (configuration not stated)	?	·	·	?	?	23µM*
CC1CN(Cc2cc(=O)oc3cc(O)c(Cl)cc23)CC(C)O1 (configuration not stated)	i	4%	1%	?	i	?
c1ccc(-c2cc(N3CCOCC3)nc3ccccc23)cc1	21µM*	?	-12%	?	i	?
CCCN(CCC)C(=O)Cn1c(=O)n(-c2ccc(Cl)cc2)c(=O)c2c3c(sc21)CCCC3	i	·	·	-26%	i	-2%
CSc1ccc(-c2ccc(C(=O)NCC3CCCO3)c(N3CCC(O)CC3)n2)cc1 (configuration not stated)	·	·	·	-4%[9.04 µM]	·	-13%
CCN(CC)CCOc1c(C)cccc1Cl	i	8%	-1%	0%	i	10%
CC(NC(=O)CSC1=NCCS1)c1ccccc1 (configuration not stated)	i	6%	1%	8%	i	-3%
COc1ccccc1Nc1nc2c(s1)CCC2	i	2%	1%	15µM*	i	?
CC(C)(C)c1ccc(C(=O)NC(=S)Nc2nc3c(s2)CCCC3)cc1	i	12%	-2%	26µM*	?	29µM*
C=CCN1C(=O)c2ccc(C(=O)N3CCN(S(=O)(=O)c4cccc(F)c4)CC3)cc2C1=O	i	3%	-1%	4%	i	-1%
Cc1cccc2[nH]c3c(N4CC=C(c5ccc(F)cc5)CC4)ncnc3c12	i	?	?	13µM*	i	15µM*
COc1ccc(CCn2c(-n3nc(C)cc3C)nc3c2c(=O)[nH]c(=O)n3C)cc1	1.6µM*	?	?	1.8µM*	i	1.6µM*
COc1ccc(C)cc1S(=O)(=O)N1CCCC(C(=O)N2CCN(c3ccccc3)CC2)C1 (configuration not stated)	i	-4%	0%	?	i	-18%
COc1ccc(C)cc1S(=O)(=O)N1CCCC(N2CCN(c3ccccc3)CC2)C1 (configuration not stated)	i	-15%	-12%	?	i	21µM*
